FBW7 act: activators of human E3 ligase FBW7 | AlphaScreen FBW7–phospho-cyclin E peptide binding, activator screen | normalized activity (activation), % at 26.1 µM | hit rate 0.13% among 650,000 | Q969H0; in the data active = normalized activity above about 1.9%;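 note: purified mutant Fbw7 with reduced substrate affinity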
TEAD-YAP inh: TEAD-YAP interaction inhibition; hit rate 1.4% among 640,000; HEK-TIYL cells, TEAD-Gal4/YAP UAS-luciferase luminescence; inhibition, % at 9.12 µM; in the data active = inhibition above about 32%;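 note: 0% = median of test compound wells and 100% = reference inhibitor wells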
MITF inh: human MITF inhibition, primary screen. O75030. AlphaScreen MITF homodimerization, bead proximity signal. inhibition, % at 2.6 µM. hit rate 0.91% among 650,000; in the data active = inhibition above about 50%;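 note: 0% = vehicle wells with protein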
Target sequence (O75030 whole entry, looked up): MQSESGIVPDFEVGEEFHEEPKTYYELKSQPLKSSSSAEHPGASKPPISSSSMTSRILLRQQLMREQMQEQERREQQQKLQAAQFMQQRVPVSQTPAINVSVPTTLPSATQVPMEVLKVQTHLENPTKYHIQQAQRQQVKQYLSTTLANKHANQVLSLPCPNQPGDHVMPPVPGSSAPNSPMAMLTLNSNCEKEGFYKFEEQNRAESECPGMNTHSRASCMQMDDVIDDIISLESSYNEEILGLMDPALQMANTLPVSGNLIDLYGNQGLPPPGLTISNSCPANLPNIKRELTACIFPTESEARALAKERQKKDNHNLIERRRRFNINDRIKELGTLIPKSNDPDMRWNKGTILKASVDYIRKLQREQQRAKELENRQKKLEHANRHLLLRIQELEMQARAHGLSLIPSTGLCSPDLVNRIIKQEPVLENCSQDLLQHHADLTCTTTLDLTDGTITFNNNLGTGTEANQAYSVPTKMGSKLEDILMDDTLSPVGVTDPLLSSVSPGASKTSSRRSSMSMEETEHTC
GPR151 ag: activators of human GPR151. PathHunter beta-arrestin GPR151 cells, luminescence. activation, % at 11.2 µM. AID 1508602. hit rate 1% among 650,000; in the data active = activation above about 4.9%;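 note: 0% = median of compound wells and 100% = cells with positive control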
GPR151 confirm: human GPR151 activation, confirmation screen. shares compounds with GPR151 ag. activation, % at 11.2 µM. GPR151 PathHunter beta-arrestin cells, luminescence, 90 min; % of EA-reagent control over plate median. 6,700 tested, under 10 active;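 active = mean percent activation across replicates above the confirmation screen cutoff of 4.91%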
GPR119 ag: counter-screen for GPR151 activators: effect on human GPR119 | shares compounds with GPR151 ag | activation, % at 11.2 µM | hit rate 0.3% among 6,700 | GPR119 PathHunter beta-arrestin cells, luminescence, 90 min; 0 = compound-well median, 100 = enzyme-acceptor control | AID 1508611;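 active = mean percent activation in the counterscreen above 29.09%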;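 note: counterscreen on off-target GPR119 to flag nonselective hits from the GPR151 activator screen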
The depositor's hits bear a star; . = no result shown. Only some compounds are listed: those with a hit (about 3.5% of all), similar ones and a draw of the others.

SMILES | FBW7 act | TEAD-YAP inh | MITF inh | GPR151 ag | GPR151 confirm | GPR119 ag
C=C(C)COc1c(I)cc(C=O)cc1OC | 0 | 10 | 10 | 6.6* | 0 | -6
O=[N+]([O-])c1ccccc1/C=N/NS(=O)(=O)c1ccc(Cl)cc1 | 0 | -4 | 21 | 14* | 0 | 10
c1ccc(Nc2nc(Nc3ccncn3)nc3c2ncn3-c2ccsc2)cc1 | 0 | -61 | 1 | 3 | . | .
O=C(COc1ccccc1F)Nc1cc(-c2ccccc2)nn1CCO | 0 | -10 | -3 | 0 | . | .
Nc1ncc(Br)cc1S(=O)(=O)N(CCc1ccccc1)Cc1ccccc1 | 0 | -5 | 1 | 9.3* | 1 | 1
O=C(Nc1ccccc1N1CCCC1)c1ccccc1[N+](=O)[O-] | 0 | -1 | 3 | 5.8* | 1 | 6
CCc1ccc(C(=O)COC(=O)CCC(=O)Nc2ccc(OC)cc2)cc1 | 0 | 6 | 17 | 6.5* | -1 | -6
COc1ccccc1Nc1ncnc2c1c(-c1ccccc1)cn2-c1ccccc1 | 0 | 8 | 6 | 6.8* | 1 | 11
CCc1ccccc1NC(=O)CCC(=O)OCC(=O)c1ccc(Cl)cc1 | 0 | 11 | 10 | 8.7* | 0 | -6
CCc1nnc(NS(=O)(=O)c2ccc(NC(=O)c3ccc(N(C)C)cc3)cc2)s1 | 0 | 6 | 2 | 0 | . | .
COC(C(=O)Nc1c(F)cccc1F)c1ccccc1 (stereo not given) | 1 | -1 | 1 | 5.9* | 0 | -8
NCCC(=O)NC(c1ccc(Cl)cc1)c1nc2ccc(-c3cn[nH]c3)cc2c(=O)[nH]1 (stereo not given) | 0 | 3 | 7 | -2 | . | .
CC(C)N1CCN(Cc2ccc(OCCO)cc2)CC1CCO (stereo not given) | 0 | 13 | 2 | 5.2* | 1 | 6
N#C/C(=C/c1cn(CC(=O)O)c2ccccc12)C(=O)Nc1ccc(Cl)cc1 | 0 | 11 | 3 | 8.5* | -1 | -5
COC(=O)c1cnccc1Nc1nc(-c2cc(Br)ccc2F)nc2nccnc12 | 0 | 4 | 18 | 1 | . | .
Clc1ccc(CN2CCC(N3CCCCC3)CC2)cc1 | 0 | -2 | -12 | 1 | . | .
CCCCCOc1ccc(OC(=O)c2ccc(C(=O)Oc3ccc(OCCCCC)cc3)nc2)cc1 | 1 | 7 | 8 | 0 | . | .
CCOC(=O)c1nn(CCO)c2c1CN(Cc1cc(F)ccc1F)CC2 | 0 | 6 | -3 | 1 | . | .
CCC(C)Nc1c(-c2ccc(C)cc2)c(=O)c1=O (stereo not given) | 0 | 24 | 13 | -2 | . | .
O=C(c1ccc(CS(=O)(=O)Cc2ccc(F)cc2)o1)N1CCCCC1 | 0 | -3 | 7 | 5.3* | 0 | -8
CC(=O)N1c2ccc(S(=O)(=O)Nc3c(C)n(C)n(-c4ccccc4)c3=O)cc2CC1C (stereo not given) | 1 | -14 | 10 | 0 | . | .
O=C(COc1ccc(Cl)cc1Br)N/N=C/c1cc([N+](=O)[O-])ccc1O | 0 | -4 | -5 | 5.1* | 1 | 11
Cc1cccc(CSc2nc(=O)n3ccccc3n2)c1 | 0 | -10 | -7 | 5.2* | -1 | 0
Cc1cccn2c(CNC3CCOC(C)(C)C3)c(C(=O)N3CCOCC3)nc12 (stereo not given) | 0 | -8 | 0 | 4.9* | 0 | -4
C=C(C)CN1C(=O)NC(CC)(C2CCN(Cc3cc4c(cc3Cl)OCO4)CC2)C1=O (stereo not given) | 0 | 9 | 9 | 2 | . | .
CC1(C)CC(=O)C2=C(C1)N1C(=C(C#N)C2c2ccc3c(c2)OCO3)N=C(N)c2c1sc1c2CCCCC1 (stereo not given) | 0 | -6 | 10 | -1 | . | .
CCCCCOC(=O)C1=C(C)N(C)C(=O)NC1c1ccccc1Cl (stereo not given) | 0 | 2 | -3 | 5.0* | 1 | 12
CCc1cc(=O)oc2cc(OC(=O)c3ccco3)ccc12 | 0 | 8 | -7 | 6.8* | 0 | -3
CC(C)(C)OC(=O)N1CCC[C@H](Nc2ccnc(Cl)n2)C1 | 0 | -41 | 3 | 1 | . | .
CCOC(=O)c1c(NC(=O)CSc2nnc(CNC(=O)c3ccc(OC)cc3)n2-c2ccc([N+](=O)[O-])cc2)sc2c1CCCCC2 | 0 | 1 | 7 | 5.9* | 1 | -8
